Gli-Sufu antag – Gli-Sufu pathway antagonism; Sufu-KO-LIGHT fibroblasts, Gli luciferase reporter luminescence; inhibition, % at 5 µM; hit rate 0.74% among 340,000; AID 588413;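 active means inhibition above about 55%, limit read from the data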;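 further: 0% = DMSO-treated cells and 100% = wells with medium but no cells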
697 NFkB inh – lowers PMA/ionomycin-induced NF-kB signal in 697 B cells | 697 B-cell NF-kB luciferase reporter, 16 h | inhibition, % at 4 µM | hit rate 0.33% among 330,000 | AID 435022; in the data active means inhibition above about 35%
SMARCA2 act – activators of SMARCA2 function; MG213 cells, MMTV-luciferase reporter, dexamethasone, overnight; activation, % at 9.1 µM; hit rate 1% among 370,000; in the data active means activation above about 7.8%;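 further: 0% = vehicle wells and 100% = reference activator wells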
Jurkat NFkB inh – lowers PMA/ionomycin-induced NF-kB signal in Jurkat cells | inhibition, % at 4 µM | hit rate 0.53% among 330,000 | PMA/ionomycin-induced NF-kB luciferase reporter, luminescence; in the data active means inhibition above about 50%
esBAF inh – inhibitors of esBAF chromatin remodeling in mouse ES cells; Bmi1-luciferase knock-in reporter, 24 h; 100% = twice the neutral-well signal; reporter increase, % at 12.5 µM; hit rate 2% among 350,000; AID 602393; in the data active means activation above about 40%;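 further: 0% = median of the plate's neutral control wells and 100% = double that signal; a rise in the Bmi1 reporter signal indicates esBAF inhibition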
Gli-Sufu confirm – Gli-SUFU antagonism confirmation, single concentration | shares compounds with Gli-Sufu antag | Sufu-KO-LIGHT cells, Gli luciferase reporter, luminescence | inhibition, % at 5 µM | hit rate 40% among 2,500;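 active means mean inhibition at 5 µM reaching about 45%, limit read from the data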;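 further: plate controls were DMSO-treated cells for no effect and wells lacking cells for full effect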
SufuKO cytotox – cytotoxic in Gli-SUFU antagonist counter-screen; shares compounds with Gli-Sufu antag; Sufu-KO-LIGHT cells cytotoxicity, ATP luminescence; cytotoxicity, % at 5 µM; hit rate 32% among 2,500; AID 651994;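 active means mean cytotoxicity at 5 µM above about 25%, limit read from the data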;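 further: cells exposed to compound overnight for roughly 16 to 18 hours; plate controls were DMSO wells with cells for no effect and medium without cells for full effect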
Wnt3a cs – inhibits Wnt3a reporter, counter-screen for Gli-SUFU antagonists. AID 651995. hit rate 20% among 2,500. inhibition, % at 6.25 µM. shares compounds with Gli-Sufu antag. Wnt-LIGHT cells, Wnt3a-driven luciferase reporter, luminescence;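 active means mean inhibition above about 25%, limit read from the data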
Starred values were filed as active, the others as inactive. Only some compounds are listed: those with a hit (about 3.3% of all), similar ones and a draw of the others.

For CN(Cc1ccc(OC(F)F)cc1)C(=O)c1cccc(S(=O)(=O)N2CCN(Cc3ccccc3)CC2)c1 the results were Gli-Sufu antag 58*, SMARCA2 act -8, esBAF inh -15, Gli-Sufu confirm 58*, SufuKO cytotox 22 and Wnt3a cs 3.
For COc1ccccc1CN1C[C@@H](C)[C@H](OC)CN(C)C(=O)c2ccc(NC(=O)Nc3ccccc3OC)cc2OC[C@H]1C the results were esBAF inh 8.
For CCCOc1ccc(-c2nnc(-c3cccs3)o2)cc1 the results were Gli-Sufu antag -50, 697 NFkB inh -167, SMARCA2 act 6, Jurkat NFkB inh -117 and esBAF inh -35.
Brc1ccc(C2=Nn3c(Cn4nnc5ccccc54)nnc3SC2)cc1 was read as Gli-Sufu antag 55, 697 NFkB inh -5, SMARCA2 act -3, Jurkat NFkB inh 0, esBAF inh -6, Gli-Sufu confirm 32, SufuKO cytotox 4 and Wnt3a cs -36.
Screening COc1ccccc1NC(=O)N[C@@H]1CC[C@@H](CCn2cc(-c3ccccc3)nn2)O[C@@H]1CO returned esBAF inh 0.
For Cc1ccc(C)c(NC(=S)NC2CC3CCC(C2)N3Cc2ccco2)c1 (stereo not given) the results were Gli-Sufu antag 76*, 697 NFkB inh -10, SMARCA2 act 0, Jurkat NFkB inh 3, esBAF inh 3, Gli-Sufu confirm 32, SufuKO cytotox 0 and Wnt3a cs 4.
Cn1c(CCN2CCN(c3ccccn3)CC2)nc2cc(NC(=O)COc3ccc(Cl)cc3)ccc21 was read as Gli-Sufu antag 61*, 697 NFkB inh -25, SMARCA2 act -4, Jurkat NFkB inh 27, esBAF inh -49, Gli-Sufu confirm 31, SufuKO cytotox -10 and Wnt3a cs 29*.
CC=Cc1ccc2n(c1=O)C[C@@H]1[C@@H](CO)[C@H](C(=O)Nc3ccc(-c4ccccc4)cc3)N(CC)[C@H]21 (mixture of isomers) was read as esBAF inh 21.
`O=C(Cn1c(=O)oc2ccccc21)Nc1ccc(S(=O)(=O)N2CCCCC2)cc1` gave Gli-Sufu antag 54, 697 NFkB inh 2, SMARCA2 act -2, Jurkat NFkB inh -11, esBAF inh -3, Gli-Sufu confirm 11, SufuKO cytotox 7 and Wnt3a cs -21.
Screening Cn1cnc(S(=O)(=O)N2CCCCC2c2cc(C(=O)Nc3ccccc3Cl)no2)c1 (stereo not given) returned SMARCA2 act -6 and esBAF inh 7.
`CCCCCCOC(=O)C[N+](C)(C)CCOC1CC2CCC1(C)C2(C)C` (stereo not given) gave Gli-Sufu antag -3, 697 NFkB inh 14, SMARCA2 act -5, Jurkat NFkB inh 14 and esBAF inh 5.
CC(=O)Nc1ccc(S(=O)(=O)N(Cc2ccccc2)C(C)C)cc1 was read as Gli-Sufu antag 57*, 697 NFkB inh -22, SMARCA2 act -5, Jurkat NFkB inh 2, esBAF inh -40, Gli-Sufu confirm 56*, SufuKO cytotox 12 and Wnt3a cs 19.
For C[C@@H]1CCCCO[C@H](CN(C)Cc2ccncc2)[C@H](C)CN([C@H](C)CO)C(=O)c2cc(NS(=O)(=O)c3ccc(F)cc3)ccc2O1 the results were esBAF inh 4.
For CCOC(=O)C1(CCOc2ccccc2)CCN(Cc2ccc(OC)c(COC)c2)CC1 the results were Gli-Sufu antag 57*, 697 NFkB inh -30, SMARCA2 act -5, Jurkat NFkB inh 46, esBAF inh -3, Gli-Sufu confirm 21, SufuKO cytotox 16 and Wnt3a cs -11.
Screening C[C@@H]1CN([C@H](C)CO)C(=O)c2cc(C#CC3CCCCC3)cnc2O[C@@H]1CN(C)Cc1cncnc1 returned esBAF inh 2.
Screening Cc1cc(SC#N)cc(C)c1NC(=O)CCl returned Gli-Sufu antag 51, 697 NFkB inh 0, SMARCA2 act 6, Jurkat NFkB inh 21, Gli-Sufu confirm 46*, SufuKO cytotox 50* and Wnt3a cs 19.
Screening O=C(N/N=C/c1ccncc1)C12CC3CC(CC(C3)C1)C2 returned Gli-Sufu antag 58*, 697 NFkB inh 7, SMARCA2 act 5, Jurkat NFkB inh -2, Gli-Sufu confirm 21, SufuKO cytotox 6 and Wnt3a cs -18.
Screening Nc1ncnc2c1ncn2[C@H]1C[C@H](O)[C@@H](CO)O1 returned Gli-Sufu antag -4, 697 NFkB inh 18, SMARCA2 act -1, Jurkat NFkB inh 0 and esBAF inh -3.
`COc1ccc(S(=O)(=O)NC2CCCCCC2)cc1C(N)=O` gave Gli-Sufu antag 63*, 697 NFkB inh -3, SMARCA2 act 4, Jurkat NFkB inh 6, esBAF inh -2, Gli-Sufu confirm 7, SufuKO cytotox 25 and Wnt3a cs -50.
`Cc1cccc(-n2ncc3c2CCCC3NC(=O)C2=CC(=O)CC(C)(C)O2)c1C` (stereo not given) gave Gli-Sufu antag 58*, 697 NFkB inh -15, SMARCA2 act -3, Jurkat NFkB inh 21, esBAF inh 5, Gli-Sufu confirm 21, SufuKO cytotox 31* and Wnt3a cs 9.
For CC(=O)Nc1cccc(NC(=O)CCn2cnc3cc(C)c(C)cc32)c1 the results were Gli-Sufu antag 58*, 697 NFkB inh 2, SMARCA2 act -2, Jurkat NFkB inh 2, esBAF inh 1, Gli-Sufu confirm 11, SufuKO cytotox 6 and Wnt3a cs -57.
Screening Cc1ccc(CNC(=O)CN(c2ccc(C)cc2)S(=O)(=O)c2c(C)n[nH]c2C)cc1 returned Gli-Sufu antag 57*, 697 NFkB inh -5, SMARCA2 act 0, Jurkat NFkB inh 3, esBAF inh 0, Gli-Sufu confirm 26, SufuKO cytotox 9 and Wnt3a cs 37*.
O=C(C[C@@H]1C=C[C@@H](NC(=O)C2CCC2)[C@@H](CO)O1)NCC1CC1 was read as esBAF inh -2.
Screening CCOc1ccc(NC(=O)CCSc2nnc(C)s2)cc1 returned Gli-Sufu antag 53, 697 NFkB inh 8, SMARCA2 act 0, Jurkat NFkB inh 3, esBAF inh -2, Gli-Sufu confirm 17, SufuKO cytotox -2 and Wnt3a cs 3.
For COc1ccc(NC(=O)/C(C#N)=C\c2cc(C)n(-c3ccc4c(c3)OCO4)c2C)cc1 the results were Gli-Sufu antag 64*, 697 NFkB inh -54, SMARCA2 act -1, Jurkat NFkB inh 46, Gli-Sufu confirm 56*, SufuKO cytotox 56* and Wnt3a cs -65.
